# Experimental data: ChEMBL document CHEMBL1961873, “Compounds: GSK PKIS; Assays: Nanosyn kinase panel” (2012)
# “And” between values parts separate entries of the source, which are not always exact repeats. Equal entries are not always repeated.
# What was measured:
# [1] = molecular target: T1, Tyrosine-protein kinase ITK/TSK (Homo sapiens) (UniProt Q08881); conditions: at 1 µM;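 also: values are mean percent inhibition of ITK from the GSK PKIS screen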
# T1 sequence (whole entry): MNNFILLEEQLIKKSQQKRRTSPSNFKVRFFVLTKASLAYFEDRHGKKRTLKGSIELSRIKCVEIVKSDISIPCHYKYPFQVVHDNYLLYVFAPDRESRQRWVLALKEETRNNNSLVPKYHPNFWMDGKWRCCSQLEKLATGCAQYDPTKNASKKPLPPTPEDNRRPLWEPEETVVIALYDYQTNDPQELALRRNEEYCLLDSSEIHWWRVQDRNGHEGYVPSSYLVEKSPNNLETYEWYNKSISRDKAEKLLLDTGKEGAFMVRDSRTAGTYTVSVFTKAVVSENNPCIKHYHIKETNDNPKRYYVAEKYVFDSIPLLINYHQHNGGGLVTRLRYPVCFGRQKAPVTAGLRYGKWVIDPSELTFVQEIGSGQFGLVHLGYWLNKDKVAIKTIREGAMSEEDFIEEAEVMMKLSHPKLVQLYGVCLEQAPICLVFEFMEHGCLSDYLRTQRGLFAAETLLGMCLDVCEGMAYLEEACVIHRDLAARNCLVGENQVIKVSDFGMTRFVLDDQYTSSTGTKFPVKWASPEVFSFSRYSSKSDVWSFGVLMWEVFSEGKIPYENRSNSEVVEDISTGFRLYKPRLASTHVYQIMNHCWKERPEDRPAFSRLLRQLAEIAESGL
# [2] = molecular target: Tyrosine-protein kinase JAK1 (Homo sapiens) (UniProt P23458); conditions: at 0.1 µM
# [3] = molecular target: Tyrosine-protein kinase JAK1 (Homo sapiens) (UniProt P23458); conditions: at 1 µM
# [4] = molecular target: Tyrosine-protein kinase JAK2 (Homo sapiens) (UniProt O60674); conditions: at 0.1 µM
# [5] = molecular target: Tyrosine-protein kinase JAK2 (Homo sapiens) (UniProt O60674); conditions: at 1 µM
# [6] = molecular target: T2, Tyrosine-protein kinase JAK3 (Homo sapiens) (UniProt P52333); conditions: at 0.1 µM
# T2 sequence (whole entry): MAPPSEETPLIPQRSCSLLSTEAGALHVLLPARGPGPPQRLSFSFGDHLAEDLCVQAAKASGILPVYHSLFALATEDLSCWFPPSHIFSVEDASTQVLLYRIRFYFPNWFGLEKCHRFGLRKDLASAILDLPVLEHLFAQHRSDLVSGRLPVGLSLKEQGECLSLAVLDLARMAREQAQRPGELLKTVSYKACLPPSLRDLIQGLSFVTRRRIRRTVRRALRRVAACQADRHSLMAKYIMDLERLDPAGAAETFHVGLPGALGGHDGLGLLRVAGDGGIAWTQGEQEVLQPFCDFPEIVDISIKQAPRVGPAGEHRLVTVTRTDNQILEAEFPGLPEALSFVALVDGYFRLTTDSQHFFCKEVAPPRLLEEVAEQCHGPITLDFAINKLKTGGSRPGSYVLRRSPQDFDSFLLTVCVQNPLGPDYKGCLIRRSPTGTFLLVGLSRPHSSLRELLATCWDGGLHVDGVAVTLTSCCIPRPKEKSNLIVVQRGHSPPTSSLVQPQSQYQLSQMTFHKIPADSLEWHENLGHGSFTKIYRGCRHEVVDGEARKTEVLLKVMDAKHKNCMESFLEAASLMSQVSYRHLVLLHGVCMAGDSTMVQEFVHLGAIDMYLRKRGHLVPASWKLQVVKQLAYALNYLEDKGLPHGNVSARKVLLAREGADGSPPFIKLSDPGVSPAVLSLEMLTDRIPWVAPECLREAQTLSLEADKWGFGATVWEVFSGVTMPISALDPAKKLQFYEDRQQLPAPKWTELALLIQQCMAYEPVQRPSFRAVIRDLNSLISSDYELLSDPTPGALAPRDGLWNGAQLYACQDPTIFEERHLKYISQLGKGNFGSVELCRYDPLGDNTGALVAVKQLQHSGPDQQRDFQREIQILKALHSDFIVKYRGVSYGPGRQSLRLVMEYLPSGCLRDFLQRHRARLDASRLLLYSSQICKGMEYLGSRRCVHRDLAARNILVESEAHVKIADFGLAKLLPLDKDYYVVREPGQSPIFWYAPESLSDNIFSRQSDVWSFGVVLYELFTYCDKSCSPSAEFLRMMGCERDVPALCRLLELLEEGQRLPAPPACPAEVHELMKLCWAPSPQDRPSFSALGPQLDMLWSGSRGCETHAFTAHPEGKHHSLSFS
# [7] = molecular target: T2, Tyrosine-protein kinase JAK3 (Homo sapiens); conditions: at 1 µM
# [8] = molecular target: Vascular endothelial growth factor receptor 2 (Homo sapiens) (UniProt P35968); conditions: at 0.1 µM
# [9] = molecular target: Vascular endothelial growth factor receptor 2 (Homo sapiens) (UniProt P35968); conditions: at 1 µM
# [10] = molecular target: Mast/stem cell growth factor receptor Kit (Homo sapiens) (UniProt P10721); conditions: at 0.1 µM
# [11] = molecular target: Mast/stem cell growth factor receptor Kit (Homo sapiens) (UniProt P10721); conditions: at 1 µM
# [12] = system: Mast/stem cell growth factor receptor Kit (Homo sapiens), P10721 [D816V]; conditions: at 0.1 µM
# [13] = system: Mast/stem cell growth factor receptor Kit (Homo sapiens), P10721 [D816V]; conditions: at 1 µM
# [14] = system: Mast/stem cell growth factor receptor Kit (Homo sapiens), P10721 [T670I]; conditions: at 0.1 µM
# [15] = system: Mast/stem cell growth factor receptor Kit (Homo sapiens), P10721 [T670I]; conditions: at 1 µM
# [16] = system: Mast/stem cell growth factor receptor Kit (Homo sapiens), P10721 [V560G]; conditions: at 0.1 µM
# [17] = system: Mast/stem cell growth factor receptor Kit (Homo sapiens), P10721 [V560G]; conditions: at 1 µM
# [18] = molecular target: Tyrosine-protein kinase Lck (Homo sapiens) (UniProt P06239); conditions: at 0.1 µM
# [19] = molecular target: Tyrosine-protein kinase Lck (Homo sapiens) (UniProt P06239); conditions: at 1 µM
# [20] = molecular target: Leukocyte tyrosine kinase receptor (Homo sapiens) (UniProt P29376); conditions: at 0.1 µM
# Leukocyte tyrosine kinase receptor (Homo sapiens), sequence (P29376 whole entry): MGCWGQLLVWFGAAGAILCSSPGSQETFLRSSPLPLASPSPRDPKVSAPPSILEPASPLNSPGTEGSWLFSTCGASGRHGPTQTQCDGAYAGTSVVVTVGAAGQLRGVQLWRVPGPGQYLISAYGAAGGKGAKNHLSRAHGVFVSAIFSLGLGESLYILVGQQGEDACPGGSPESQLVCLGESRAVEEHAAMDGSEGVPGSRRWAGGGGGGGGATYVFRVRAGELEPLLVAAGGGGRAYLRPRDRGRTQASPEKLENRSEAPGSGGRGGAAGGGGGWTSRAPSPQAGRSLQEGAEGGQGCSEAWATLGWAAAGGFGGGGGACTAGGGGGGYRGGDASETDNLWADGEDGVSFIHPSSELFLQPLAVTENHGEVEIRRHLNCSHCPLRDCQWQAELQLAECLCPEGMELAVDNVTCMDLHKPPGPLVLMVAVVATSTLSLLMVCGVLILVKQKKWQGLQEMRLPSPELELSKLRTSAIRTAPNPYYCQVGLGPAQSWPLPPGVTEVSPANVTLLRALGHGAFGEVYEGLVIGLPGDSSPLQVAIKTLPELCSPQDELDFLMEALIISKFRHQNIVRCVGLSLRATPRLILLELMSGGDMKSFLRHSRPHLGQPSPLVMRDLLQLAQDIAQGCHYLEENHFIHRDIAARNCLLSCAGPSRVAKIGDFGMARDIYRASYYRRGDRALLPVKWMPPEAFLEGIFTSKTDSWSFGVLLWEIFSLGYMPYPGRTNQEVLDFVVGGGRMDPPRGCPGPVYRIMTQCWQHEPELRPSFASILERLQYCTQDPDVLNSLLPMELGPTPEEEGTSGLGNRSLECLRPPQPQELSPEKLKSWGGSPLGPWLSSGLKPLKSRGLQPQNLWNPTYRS
# Tyrosine-protein kinase Lck (Homo sapiens), sequence (P06239 2-509 limits assumed): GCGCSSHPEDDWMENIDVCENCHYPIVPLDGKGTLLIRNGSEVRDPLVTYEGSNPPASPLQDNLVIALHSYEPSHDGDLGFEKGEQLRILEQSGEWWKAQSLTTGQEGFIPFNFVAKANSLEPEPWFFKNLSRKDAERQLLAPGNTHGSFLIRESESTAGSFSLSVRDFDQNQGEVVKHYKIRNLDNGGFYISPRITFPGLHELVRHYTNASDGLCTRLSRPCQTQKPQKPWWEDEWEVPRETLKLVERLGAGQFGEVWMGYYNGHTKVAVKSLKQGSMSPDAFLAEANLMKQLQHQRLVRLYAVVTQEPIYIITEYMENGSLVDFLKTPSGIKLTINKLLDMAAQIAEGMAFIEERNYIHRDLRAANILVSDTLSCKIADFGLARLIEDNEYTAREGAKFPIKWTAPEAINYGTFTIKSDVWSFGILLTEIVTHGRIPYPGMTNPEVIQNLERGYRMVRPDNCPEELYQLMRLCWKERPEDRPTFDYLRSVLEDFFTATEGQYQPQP
# Tyrosine-protein kinase JAK2 (Homo sapiens), sequence (O60674 whole entry): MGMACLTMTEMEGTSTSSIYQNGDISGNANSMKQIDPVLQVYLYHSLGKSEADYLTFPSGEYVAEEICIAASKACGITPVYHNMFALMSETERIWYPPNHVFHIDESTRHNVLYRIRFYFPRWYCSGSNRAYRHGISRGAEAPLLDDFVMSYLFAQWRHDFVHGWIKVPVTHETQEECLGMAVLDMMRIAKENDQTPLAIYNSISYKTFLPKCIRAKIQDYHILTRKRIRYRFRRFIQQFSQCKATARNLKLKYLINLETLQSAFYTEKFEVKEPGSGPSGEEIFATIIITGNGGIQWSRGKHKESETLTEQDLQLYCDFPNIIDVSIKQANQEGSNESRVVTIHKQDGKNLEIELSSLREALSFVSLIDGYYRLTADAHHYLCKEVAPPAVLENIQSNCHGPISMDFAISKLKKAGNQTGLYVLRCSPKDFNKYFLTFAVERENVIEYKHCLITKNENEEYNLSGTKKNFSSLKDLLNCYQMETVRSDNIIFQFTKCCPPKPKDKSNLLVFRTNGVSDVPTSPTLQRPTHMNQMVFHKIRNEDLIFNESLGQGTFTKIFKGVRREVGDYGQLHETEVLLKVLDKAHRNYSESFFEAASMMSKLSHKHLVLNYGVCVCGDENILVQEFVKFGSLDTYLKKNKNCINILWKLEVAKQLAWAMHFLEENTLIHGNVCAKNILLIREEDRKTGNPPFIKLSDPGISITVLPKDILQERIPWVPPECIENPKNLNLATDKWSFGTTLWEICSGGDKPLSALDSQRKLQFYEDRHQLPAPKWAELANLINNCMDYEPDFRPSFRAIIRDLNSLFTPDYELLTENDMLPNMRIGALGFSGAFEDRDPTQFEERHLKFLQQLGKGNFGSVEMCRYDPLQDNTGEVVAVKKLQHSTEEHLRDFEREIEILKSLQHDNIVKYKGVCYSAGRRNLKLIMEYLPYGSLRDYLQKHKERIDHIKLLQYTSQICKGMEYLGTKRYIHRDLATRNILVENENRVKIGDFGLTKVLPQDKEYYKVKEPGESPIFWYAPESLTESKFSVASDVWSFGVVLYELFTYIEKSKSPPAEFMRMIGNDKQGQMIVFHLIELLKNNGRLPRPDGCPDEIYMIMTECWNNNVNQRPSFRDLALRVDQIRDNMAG
# Vascular endothelial growth factor receptor 2 (Homo sapiens), sequence (P35968 whole entry): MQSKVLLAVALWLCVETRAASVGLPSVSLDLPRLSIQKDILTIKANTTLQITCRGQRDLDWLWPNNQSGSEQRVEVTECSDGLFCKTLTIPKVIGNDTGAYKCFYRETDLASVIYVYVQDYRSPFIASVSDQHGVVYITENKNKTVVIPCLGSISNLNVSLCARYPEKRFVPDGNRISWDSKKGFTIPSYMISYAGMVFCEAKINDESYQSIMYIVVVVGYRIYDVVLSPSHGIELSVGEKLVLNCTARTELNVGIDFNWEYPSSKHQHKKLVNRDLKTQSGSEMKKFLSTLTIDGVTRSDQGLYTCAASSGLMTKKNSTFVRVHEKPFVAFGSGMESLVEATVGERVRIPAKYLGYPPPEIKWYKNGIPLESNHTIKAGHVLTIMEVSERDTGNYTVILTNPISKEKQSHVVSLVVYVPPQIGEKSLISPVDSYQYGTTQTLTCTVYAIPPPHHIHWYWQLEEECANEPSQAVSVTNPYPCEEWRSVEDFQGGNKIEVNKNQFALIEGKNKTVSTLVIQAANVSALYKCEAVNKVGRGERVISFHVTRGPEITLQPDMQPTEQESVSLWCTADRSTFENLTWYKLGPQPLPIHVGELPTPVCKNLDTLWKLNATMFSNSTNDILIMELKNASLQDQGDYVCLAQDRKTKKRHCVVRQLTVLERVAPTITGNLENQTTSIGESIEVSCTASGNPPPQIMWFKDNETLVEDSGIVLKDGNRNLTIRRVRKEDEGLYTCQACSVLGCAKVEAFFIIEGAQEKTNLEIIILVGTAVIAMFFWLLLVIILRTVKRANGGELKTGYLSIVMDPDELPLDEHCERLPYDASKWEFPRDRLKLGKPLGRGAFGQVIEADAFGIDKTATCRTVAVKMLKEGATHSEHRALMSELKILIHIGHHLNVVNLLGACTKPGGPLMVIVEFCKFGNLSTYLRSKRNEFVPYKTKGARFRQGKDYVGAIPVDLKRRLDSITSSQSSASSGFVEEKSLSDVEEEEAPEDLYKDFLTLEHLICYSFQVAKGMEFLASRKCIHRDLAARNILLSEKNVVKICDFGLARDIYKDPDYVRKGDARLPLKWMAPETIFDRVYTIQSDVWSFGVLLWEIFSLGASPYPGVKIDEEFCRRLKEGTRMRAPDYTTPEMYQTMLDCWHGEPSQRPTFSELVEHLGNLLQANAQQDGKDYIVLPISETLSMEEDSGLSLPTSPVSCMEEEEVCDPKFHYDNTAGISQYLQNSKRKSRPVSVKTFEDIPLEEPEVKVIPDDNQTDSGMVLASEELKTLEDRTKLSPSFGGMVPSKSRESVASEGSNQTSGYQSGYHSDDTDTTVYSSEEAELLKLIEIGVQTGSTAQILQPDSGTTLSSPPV
# Mast/stem cell growth factor receptor Kit (Homo sapiens), sequence (P10721 whole entry): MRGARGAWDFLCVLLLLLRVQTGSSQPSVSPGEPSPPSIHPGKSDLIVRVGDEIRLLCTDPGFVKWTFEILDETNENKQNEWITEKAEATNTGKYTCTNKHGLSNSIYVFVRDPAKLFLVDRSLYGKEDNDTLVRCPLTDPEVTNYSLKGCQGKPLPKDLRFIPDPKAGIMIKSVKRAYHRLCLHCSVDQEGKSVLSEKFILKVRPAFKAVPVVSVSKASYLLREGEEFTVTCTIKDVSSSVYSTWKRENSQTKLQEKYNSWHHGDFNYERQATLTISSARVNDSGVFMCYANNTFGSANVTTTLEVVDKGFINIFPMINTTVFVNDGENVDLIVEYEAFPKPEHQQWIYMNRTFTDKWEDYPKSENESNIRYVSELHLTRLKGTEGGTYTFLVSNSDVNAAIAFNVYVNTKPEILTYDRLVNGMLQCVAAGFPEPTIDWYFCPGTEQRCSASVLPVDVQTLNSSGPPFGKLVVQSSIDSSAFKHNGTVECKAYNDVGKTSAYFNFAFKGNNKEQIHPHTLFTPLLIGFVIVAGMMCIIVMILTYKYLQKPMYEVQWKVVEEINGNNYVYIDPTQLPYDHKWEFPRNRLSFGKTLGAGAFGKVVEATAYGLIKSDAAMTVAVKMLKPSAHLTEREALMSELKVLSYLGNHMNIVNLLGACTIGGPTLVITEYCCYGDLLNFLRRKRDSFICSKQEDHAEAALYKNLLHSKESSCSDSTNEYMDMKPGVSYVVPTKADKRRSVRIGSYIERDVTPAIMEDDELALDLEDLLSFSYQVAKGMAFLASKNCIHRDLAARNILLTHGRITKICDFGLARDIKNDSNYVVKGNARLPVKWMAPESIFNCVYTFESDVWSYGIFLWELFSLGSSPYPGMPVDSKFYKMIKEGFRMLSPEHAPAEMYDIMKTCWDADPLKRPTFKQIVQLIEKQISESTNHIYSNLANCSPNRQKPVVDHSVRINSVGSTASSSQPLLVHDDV
# Mast/stem cell growth factor receptor Kit (Homo sapiens), P10721 [D816V], sequence (P10721 whole entry D816V): as the sequence (P10721 whole entry) above, with D816V counted along it
# Mast/stem cell growth factor receptor Kit (Homo sapiens), P10721 [T670I], sequence (P10721 whole entry T670I): as the sequence (P10721 whole entry) above, with T670I counted along it
# Mast/stem cell growth factor receptor Kit (Homo sapiens), P10721 [V560G], sequence (P10721 whole entry V560G): as the sequence (P10721 whole entry) above, with V560G counted along it
Structure (SMILES),inhibition [1],inhibition [2],inhibition [3],inhibition [4],inhibition [5],inhibition [6],inhibition [7],inhibition [8],inhibition [9],inhibition [10],inhibition [11],inhibition [12],inhibition [13],inhibition [14],inhibition [15],inhibition [16],inhibition [17],inhibition [18],inhibition [19],inhibition [20]
CC1(C)CC(n2cnc(-c3ccc(F)cc3)c2-c2ccnc(N)n2)CC(C)(C)N1,0.97%,-2.83%,1.68%,0.57%,-0.41%,-0.01%,-0.6%,-0.9%,5.32%,-0.71%,2.82%,-0.86%,-3.56%,2.5%,1.11%,1.03%,-0.87%,-0.02%,6.94%,1.09%
COc1ccc(-c2nn3ncccc3c2-c2ccnc(Nc3ccc(F)c(F)c3)n2)cc1,3.13%,3.71%,14.6%,0.73%,1.18%,-1.36%,0.8%,6.9%,20.6%,7.56%,28.2%,6.57%,5.39%,3.81%,11.5%,-0.18%,4.13%,7.63%,39.1%,4.19%
COC(=O)Nc1nc2ccc(Oc3ccc(NC(=O)Nc4cc(C(F)(F)F)ccc4F)cc3)cc2s1,2.72%,0.07%,9.06%,1.98%,7.31%,-0.26%,0.75%,69.8%,85.1%,17.9%,73.9%,-1.16%,-0.29%,14.4%,46.7%,19.8%,73.7%,15.2%,47.1%,1.83%
CS(=O)(=O)Nc1ccc(-c2ccc3c(NC(=O)C4CC4)n[nH]c3c2)cc1,4.27%,2.35%,-1.13%,1.06%,2.88%,-0.85%,1.11%,4.26%,9.88%,1.72%,6.32%,2.91%,2.86%,1.55%,1.56%,0.02%,0.94%,2.88%,8.63%,4.21%
O=C(O[C@H]1CN[C@H](C#Cc2cc3ncnc(Nc4ccc(OCc5cccc(F)c5)c(Cl)c4)c3s2)C1)N1CCOCC1,2.04%,5.13%,13.7%,0.79%,1.3%,-0.56%,-2.5%,2.63%,7.79%,5.01%,6.15%,7.97%,7.17%,4.04%,5.91%,-2.49%,-1.75%,1.76%,1.88%,4.09%
COc1cc(N2CCN(C(C)C)CC2)ccc1Nc1nc(Nc2cccc3ncccc23)c2cc[nH]c2n1,2.05%,-1.68%,-0.17%,-0.12%,0.72%,1.35%,1.57%,1.96%,3.64%,-0.77%,2.29%,-1.39%,-2.2%,0.28%,0.54%,0.73%,6.87%,0.42%,3.07%,34.7%
CCCNc1cccc(-n2ncc3c(N/N=C/c4ccncc4)ncnc32)c1,10.8%,6.59%,11.7%,0.82%,14.7%,-1.09%,8.21%,17.3%,64.9%,2.4%,23.7%,-0.57%,9.89%,1.36%,5.45%,7.17%,13.4%,23.1%,68.3%,1.2%
COc1ccc(Nc2ncc(-c3ccccc3)o2)cc1OC,3.7%,0.7%,7.81%,1.09%,3.43%,0.88%,10.7%,10.6%,44.2%,79.1%,95.9%,-0.42%,1.76%,46.1%,90.3%,45.7%,84.8%,2.31%,21.2%,1.44%
Cc1cc(O)cc(C)c1/C=C/c1cncc(C(N)=O)c1,2.12%,-0.72%,2.56%,2.3%,2.93%,-0.77%,1.29%,4.56%,6.58%,16.3%,66.6%,3.61%,2.03%,2.25%,1.74%,2.69%,22.9%,8.78%,44.1%,2.14%
COc1ccccc1-c1cc(/C=C2\C(=O)Nc3ncc(Br)cc32)cc(Br)c1O,3.95%,2.55%,0.51%,1.66%,3.2%,-0.19%,5.39%,6.49%,8.56%,8.06%,27.9%,4.84%,1.87%,3.92%,3.21%,1.58%,4.31%,2.46%,8.22%,3.94%
Nc1nccc(-c2c(-c3ccc(F)cc3)ncn2C2CCNCC2)n1,-0.06% and 1.58%,-5.03% and -2.79%,1.1% and 3.47%,-1.85% and 0.8%,-1.57% and 1.93%,0.47% and 0.86%,2.72% and 2.66%,-2.27% and 1.08%,2.47% and 2.78%,-3.74% and 1.54%,-2.8% and 0.85%,13% and -2.76%,1.63% and 3.54%,-2.81% and 0.49%,-3.42% and -0.01%,1.31% and 1.87%,3.68% and 1.62%,1.27% and 4.01%,14.3% and 17.1%,-2.04% and 0.7%
CN(C)CCNC(=O)Nc1ccc(N(C)c2ccnc(Nc3ccc(CS(C)(=O)=O)cc3)n2)cc1,3.84%,3.89%,-1.93%,1.46%,3.2%,-1.47%,-0.17%,7.04%,18.9%,13.9%,57.6%,3.66%,3.76%,4.26%,6.89%,11.7%,54.1%,3.05%,8.53%,3.62%
Cc1ccc(-c2cc3c(NC(=O)C4CC4)ncnc3o2)cc1,2.63%,2.29%,1.7%,2.06%,2.55%,-0.9%,2.42%,6.12%,13.4%,8.72%,32.2%,4.08%,5.68%,4.38%,8.01%,-2.51%,0.4%,2.92%,11.2%,4.28%
